Experimental data reported in PubChem BioAssay AID1159580 (chemical genetic matrix, 2015).
Screen size: about 5,500 compounds; about 2,000 (36%) were called active. Roughly 18% stayed inconclusive and do not appear here. Cut-off read from the data, not from the text of the source: active = normalized growth mostly below about 0.91 (no sharp cut-off); inconclusive = no clear call, values can overlap the other calls; inactive = mostly above about 0.92. The list shows a part of the results.

Test: chemical genetic growth profiling, strain panel (AID 1159580);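 note: tested at 20 µM; growth read once vehicle control cultures reached saturation at 30 °C; 1 = growth at the plate median or of vehicle wells; lower values mean less growth of the strain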
Conditions: S. cerevisiae deletion strains, growth OD

Measured: normalized growth

C[C@@H](NC(=O)/C(C#N)=C/c1ccc(O)c(O)c1)c1ccccc1
inactive: locus YAL013W, strain DEP1, stronger effect = lower value 0.997 | locus YAL040C, strain CLN3, stronger effect = lower value 0.993 | locus YCL061C, strain MRC1 (second series), stronger effect = lower value 0.983 | locus YDR363W, strain ESC2, stronger effect = lower value 1.01 | locus YER002W, strain NOP16, stronger effect = lower value 0.998 | locus YJR075W, strain HOC1, stronger effect = lower value 0.963 | locus YMR263W, strain SAP30, stronger effect = lower value 1 | locus YMR307W, strain GAS1, stronger effect = lower value 1.01 | locus YNL153C, strain GIM3, stronger effect = lower value 0.978 | locus YNL175C, strain NOP13, stronger effect = lower value 1 | locus YNL197C, strain WHI3, stronger effect = lower value 1 | locus YNL224C, strain SQS1, stronger effect = lower value 1.01 | locus YNL322C, strain KRE1, stronger effect = lower value 1.01 | locus YOR083W, strain WHI5 (second series), stronger effect = lower value 1.01 | locus YPL055C, strain LGE1, stronger effect = lower value 0.932

Cc1nn(-c2cccc(Cl)c2)c2oc(=O)cc(C(F)(F)F)c12
active: locus YDL214C, strain PRR2, stronger effect = lower value 0.609 | locus YDR477W, strain SNF1, stronger effect = lower value 0.566 | locus YER123W, strain YCK3, stronger effect = lower value 0.342 | locus YER133W, strain GLC7, stronger effect = lower value 0.48 | locus YFR019W, strain FAB1, stronger effect = lower value 0.572 | locus YGR040W, strain KSS1, stronger effect = lower value 0.654 | locus YGR052W, strain FMP48, stronger effect = lower value 0.538 | locus YGR092W, strain DBF2, stronger effect = lower value 0.367 | locus YHR030C, strain SLT2, stronger effect = lower value 0.154 | locus YHR079C, strain IRE1, stronger effect = lower value 0.231 | locus YHR082C, strain KSP1, stronger effect = lower value 0.508 | locus YJL095W, strain BCK1, stronger effect = lower value 0.359 | locus YJL157C, strain FAR1, stronger effect = lower value 0.467 | locus YJR066W, strain TOR1 (second series), stronger effect = lower value 0.552 | locus YJR066W, strain TOR1, stronger effect = lower value 0.343 | locus YKL048C, strain ELM1, stronger effect = lower value 0.753 | locus YKL067W, strain YNK1, stronger effect = lower value 0.705 | locus YKL203C, strain TOR2, stronger effect = lower value 0.614 | locus YLR113W, strain HOG1, stronger effect = lower value 0.35 | locus YLR133W, strain CKI1, stronger effect = lower value 0.545 | locus YLR403W, strain SFP1, stronger effect = lower value 0.393 | locus YML070W, strain DAK1, stronger effect = lower value 0.515 | locus YNL020C, strain ARK1, stronger effect = lower value 0.574 | locus YNL183C, strain NPR1, stronger effect = lower value 0.464 | locus YNL307C, strain MCK1 (second series), stronger effect = lower value 0.536 | locus YOL136C, strain PFK27, stronger effect = lower value 0.342 | locus YOR119C, strain RIO1, stronger effect = lower value 0.544 | locus YOR231W, strain MKK1, stronger effect = lower value 0.501 | locus YPL031C, strain PHO85, stronger effect = lower value 0.535 | locus YPL153C, strain RAD53, stronger effect = lower value 0.6 | locus YPL204W, strain HRR25, stronger effect = lower value 0.469 | locus YPL256C, strain CLN2, stronger effect = lower value 0.201
inactive: locus YAR019C, strain CDC15, stronger effect = lower value 0.977 | locus YBL105C, strain PKC1, stronger effect = lower value 0.966 | locus YBR135W, strain CKS1, stronger effect = lower value 0.975 | locus YBR136W, strain MEC1, stronger effect = lower value 0.974 | locus YBR160W, strain CDC28, stronger effect = lower value 0.974 | locus YDL017W, strain CDC7, stronger effect = lower value 0.968 | locus YDL028C, strain MPS1, stronger effect = lower value 0.979 | locus YDL101C, strain DUN1, stronger effect = lower value 0.961 | locus YDL108W, strain KIN28, stronger effect = lower value 0.968 | locus YDL132W, strain cdc53, stronger effect = lower value 0.972 | locus YDR052C, strain DBF4, stronger effect = lower value 0.96 | locus YDR054C, strain cdc34, stronger effect = lower value 0.973 | locus YDR226W, strain ADK1, stronger effect = lower value 0.962 | locus YFL009W, strain cdc4, stronger effect = lower value 0.964 | locus YFL029C, strain CAK1, stronger effect = lower value 0.976 | locus YFR003C, strain YPI1, stronger effect = lower value 0.966 | locus YFR028C, strain CDC14, stronger effect = lower value 0.971 | locus YHR205W, strain SCH9, stronger effect = lower value 0.615 | locus YIL147C, strain SLN1, stronger effect = lower value 0.976 | locus YJL128C, strain PBS2, stronger effect = lower value 0.95 | locus YJR016C, strain ILV3, stronger effect = lower value 0.976 | locus YKL101W, strain HSL1, stronger effect = lower value 0.776 | locus YKL193C, strain SDS22, stronger effect = lower value 0.975 | locus YMR001C, strain CDC5, stronger effect = lower value 0.962 | locus YMR205C, strain PFK2 (second series), stronger effect = lower value 0.78 | locus YMR277W, strain FCP1, stronger effect = lower value 0.98 | locus YNL006W, strain LST8, stronger effect = lower value 0.977 | locus YNL161W, strain CBK1, stronger effect = lower value 0.968 | locus YNL207W, strain RIO2, stronger effect = lower value 0.963 | locus YNL222W, strain SSU72, stronger effect = lower value 0.975 | locus YOL078W, strain AVO1, stronger effect = lower value 0.97 | locus YOR061W, strain CKA2, stronger effect = lower value 0.681 | locus YOR329C, strain SCD5, stronger effect = lower value 0.964 | locus YPL209C, strain IPL1, stronger effect = lower value 0.972 | locus YPR025C, strain CCL1, stronger effect = lower value 0.968 | locus YPR106W, strain ISR1, stronger effect = lower value 0.979 | locus YPR111W, strain DBF20, stronger effect = lower value 0.96 | strain NNK1, stronger effect = lower value 0.978 | strain TSCII, stronger effect = lower value 0.967
